# Test results: the supplement of paper PMC7057948, “A genome-wide approach for identification and characterisation of metabolite-inducible systems” (Nature Communications, 2020)
# Assays:
# Settings in all cases: inducer concentration 5 mM; 6 h; Cupriavidus necator H16; minimal medium + 0.4% gluconate
# [1] = test system: AcoR/P_H16_RS19445 acetoin biosensor (pEH052); assay: relative induction of RFP reporter vs primary effector (background-corrected); higher = stronger activation of the biosensor
# Procedure: (§1)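 C. necator H16 strains, each carrying one of 21 transcription factor/inducible promoter–mRFP biosensor plasmids, were grown in minimal medium in 96-well plates (robotic platform). Each was exposed to 46 structurally or metabolically related compounds at 5 mM at 30 °C. OD-normalised RFP fluorescence was read 6 h later and expressed as relative induction (%) = 100 × (FL compound − FL uninduced)/(FL primary inducer − FL uninduced); mean of n=4.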
# [2] = test system: AraC/P_araBAD L-arabinose biosensor (pEH176); assay: as above
# Procedure: as §1
# [3] = test system: BenM/P_H16_RS09790 benzoate biosensor (pEH148); assay: as above
# Procedure: as §1
# [4] = test system: FdsR/P_H16_RS03165 formate biosensor (pEH134); assay: as above
# Procedure: as §1
# [5] = test system: GabR/P_H16_RS23655 GABA biosensor (pEH256); assay: as above
# Procedure: as §1
# [6] = test system: HpdR/P_H16_RS18295 3-hydroxypropanoate biosensor (pEH010); assay: as above
# Procedure: as §1
# [7] = test system: KynR/P_H16_RS14030 L-kynurenine biosensor (pEH136); assay: as above
# Procedure: as §1
# [8] = test system: NahR/P_H16_RS08125 salicylate biosensor (pEH042); assay: as above
# Procedure: as §1
# [9] = test system: OapR/P_H16_RS01330 beta-alanine biosensor (pEH147); assay: as above
# Procedure: as §1
# [10] = test system: PcaQ/P_H16_RS30145 3,4-dihydroxybenzoate biosensor (pEH161); assay: as above
# Procedure: as §1
# [11] = test system: PhgR/P_H16_RS05530 phenylglyoxylate biosensor (pEH155); assay: as above
# Procedure: as §1
# [12] = test system: PhhR/P_H16_RS18365 L-phenylalanine biosensor (pEH137); assay: as above
# Procedure: as §1
# [13] = test system: SauR/P_H16_RS13695 sulfonatoacetate biosensor (pEH157); assay: as above
# Procedure: as §1
# [14] = test system: TtdR/P_H16_RS10665 tartrate biosensor (pEH083); assay: as above
# Procedure: as §1
# [15] = test system: XdhR/P_H16_RS05055 xanthine biosensor (pEH154); assay: as above
# Procedure: as §1
# [16] = test system: heterologous inducible system pEH002 (rhamnose/acrylate/cumate/itaconate set); assay: as above
# Procedure: as §1
# [17] = test system: heterologous inducible system pEH020 (rhamnose/acrylate/cumate/itaconate set); assay: as above
# Procedure: as §1
# [18] = test system: heterologous inducible system pEH040 (rhamnose/acrylate/cumate/itaconate set); assay: as above
# Procedure: as §1
# [19] = test system: heterologous inducible system pEH086 (rhamnose/acrylate/cumate/itaconate set); assay: as above
# Procedure: as §1
# [20] = test system: AcoR/P_H16_RS19445 acetoin biosensor (pEH052); assay: relative induction of RFP reporter vs primary effector; higher = stronger activation
# Procedure: (§2)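 Orthogonality screen of 21 primary inducers against 21 transcription factor/inducible promoter–mRFP biosensors in C. necator H16 in minimal medium, robotic 96-well format, 5 mM inducer, 30 °C. OD-normalised RFP fluorescence was read 6 h later and expressed as relative induction (%) = 100 × (FL compound − FL uninduced)/(FL primary inducer − FL uninduced); mean of n=4. Cognate pairs (100% by definition) omitted.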
# [21] = test system: AraC/P_araBAD L-arabinose biosensor (pEH176); assay: as above
# Procedure: as §2
# [22] = test system: BadR/P_H16_RS27200 cyclohexanecarboxylate biosensor (pEH159); assay: as above
# Procedure: as §2
# [23] = test system: FdsR/P_H16_RS03165 formate biosensor (pEH134); assay: as above
# Procedure: as §2
# [24] = test system: GabR/P_H16_RS23655 GABA biosensor (pEH256); assay: as above
# Procedure: as §2
# [25] = test system: HpdA/P_H16_RS24175 L-tyrosine biosensor (pEH158); assay: as above
# Procedure: as §2
# [26] = test system: NahR/P_H16_RS08125 salicylate biosensor (pEH042); assay: as above
# Procedure: as §2
# [27] = test system: OapR/P_H16_RS01330 beta-alanine biosensor (pEH147); assay: as above
# Procedure: as §2
# [28] = test system: PhgR/P_H16_RS05530 phenylglyoxylate biosensor (pEH155); assay: as above
# Procedure: as §2
# [29] = test system: SauR/P_H16_RS13695 sulfonatoacetate biosensor (pEH157); assay: as above
# Procedure: as §2
# [30] = test system: TtdR/P_H16_RS10665 tartrate biosensor (pEH083); assay: as above
# Procedure: as §2
# [31] = test system: XdhR/P_H16_RS05055 xanthine biosensor (pEH154); assay: as above
# Procedure: as §2
# [32] = test system: heterologous L-rhamnose-inducible system; assay: as above
# Procedure: as §2
# [33] = test system: heterologous acrylate-inducible system; assay: as above
# Procedure: as §2
# [34] = test system: heterologous cumate-inducible system; assay: as above
# Procedure: as §2
# [35] = test system: heterologous itaconate-inducible system; assay: as above
# Procedure: as §2
# [36] = test system: PcaQ/P_H16_RS30145 3,4-dihydroxybenzoate biosensor (pEH161); assay: as above
# Procedure: as §2
# [37] = test system: BenM/P_H16_RS09790 benzoate biosensor (pEH148); assay: as above
# Procedure: as §2
# 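For relative induction of RFP reporter vs primary effector (background-corrected) in this document: RFP excited at 585 nm with emission read at 620 nm, culture medium blanks subtracted from fluorescence and absorbance prior to normalisation.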
structure (smiles),measurement,setting,value
O=c1[nH]cnc2nc[nH]c12 [hypoxanthine],relative induction of RFP reporter,[1],-1.99%
same,relative induction of RFP reporter,[2],0.0138%
same,relative induction of RFP reporter,[3],-0.0181%
same,relative induction of RFP reporter,[4],-4.61%
same,relative induction of RFP reporter,[5],-0.0294%
same,relative induction of RFP reporter,[6],0.126%
same,relative induction of RFP reporter,[7],-0.263%
same,relative induction of RFP reporter,[8],0.0182%
same,relative induction of RFP reporter,[9],1.08%
same,relative induction of RFP reporter,[10],-0.186%
same,relative induction of RFP reporter,[11],0.109%
same,relative induction of RFP reporter,[12],-0.204%
same,relative induction of RFP reporter,[13],0.0689%
same,relative induction of RFP reporter,[14],0.797%
same,relative induction of RFP reporter,[15],166%
same,relative induction of RFP reporter,[16],0.00894%
same,relative induction of RFP reporter,[17],-1.8%
same,relative induction of RFP reporter,[18],-0.718%
same,relative induction of RFP reporter,[19],0.0665%
O=C(O)c1ccccc1 [benzoate],relative induction of RFP reporter,[20],4.78%
same,relative induction of RFP reporter,[21],-0.00267%
same,relative induction of RFP reporter,[22],-0.805%
same,relative induction of RFP reporter,[23],-1.25%
same,relative induction of RFP reporter,[24],-2.52%
same,relative induction of RFP reporter,[25],-0.127%
same,relative induction of RFP reporter,[26],0.078%
same,relative induction of RFP reporter,[27],-0.947%
same,relative induction of RFP reporter,[28],-0.295%
same,relative induction of RFP reporter,[29],-0.0427%
same,relative induction of RFP reporter,[30],-0.474%
same,relative induction of RFP reporter,[31],-0.493%
same,relative induction of RFP reporter,[32],-0.0138%
same,relative induction of RFP reporter,[33],-1.5%
same,relative induction of RFP reporter,[34],-1.2%
same,relative induction of RFP reporter,[35],-0.0216%
O=C(O)C1CCCCC1 [cyclohexane-1-carboxylate],relative induction of RFP reporter,[20],2.02%
same,relative induction of RFP reporter,[21],-0.0317%
same,relative induction of RFP reporter,[23],-8.69%
same,relative induction of RFP reporter,[24],-0.578%
same,relative induction of RFP reporter,[25],-0.0345%
same,relative induction of RFP reporter,[26],-0.0105%
same,relative induction of RFP reporter,[27],-0.348%
same,relative induction of RFP reporter,[36],-0.211%
same,relative induction of RFP reporter,[28],-0.472%
same,relative induction of RFP reporter,[29],0.0396%
same,relative induction of RFP reporter,[30],2.19%
same,relative induction of RFP reporter,[31],0.127%
same,relative induction of RFP reporter,[32],-0.00651%
same,relative induction of RFP reporter,[33],-0.97%
same,relative induction of RFP reporter,[34],2.49%
same,relative induction of RFP reporter,[35],0.233%
N[C@@H](Cc1c[nH]c2ccccc12)C(=O)O [L-tryptophan],relative induction of RFP reporter,[1],-1.3%
same,relative induction of RFP reporter,[2],0.00791%
same,relative induction of RFP reporter,[3],-0.0226%
same,relative induction of RFP reporter,[4],34.8%
same,relative induction of RFP reporter,[5],-1.31%
same,relative induction of RFP reporter,[6],-0.00554%
same,relative induction of RFP reporter,[7],65.7%
same,relative induction of RFP reporter,[8],0.00282%
same,relative induction of RFP reporter,[9],-0.39%
same,relative induction of RFP reporter,[10],-0.161%
same,relative induction of RFP reporter,[11],-0.235%
same,relative induction of RFP reporter,[12],1.21%
same,relative induction of RFP reporter,[13],0.0508%
same,relative induction of RFP reporter,[14],-0.293%
same,relative induction of RFP reporter,[15],-0.684%
same,relative induction of RFP reporter,[16],0.00955%
same,relative induction of RFP reporter,[17],-1.17%
same,relative induction of RFP reporter,[18],-1.03%
same,relative induction of RFP reporter,[19],-0.228%
"O=C(O)c1ccc(O)c(O)c1 [3,4-dihydroxybenzoate]",relative induction of RFP reporter,[20],-0.382%
same,relative induction of RFP reporter,[21],-0.0224%
same,relative induction of RFP reporter,[22],-0.555%
same,relative induction of RFP reporter,[37],-0.0316%
same,relative induction of RFP reporter,[23],8.18%
same,relative induction of RFP reporter,[24],-1.96%
same,relative induction of RFP reporter,[25],-0.149%
same,relative induction of RFP reporter,[26],0.0143%
same,relative induction of RFP reporter,[27],-1.27%
same,relative induction of RFP reporter,[28],-0.535%
same,relative induction of RFP reporter,[29],0.0892%
same,relative induction of RFP reporter,[30],-0.148%
same,relative induction of RFP reporter,[31],-0.547%
same,relative induction of RFP reporter,[32],0.0186%
same,relative induction of RFP reporter,[33],-0.891%
same,relative induction of RFP reporter,[34],-0.667%
same,relative induction of RFP reporter,[35],0.251%
